This note sets out measurements from PubChem BioAssay AID651815 (National Center for Advancing Translational Sciences (NCATS), 2012).

Each structure is given as a SMILES string. Hit rate of the full screen: of about 2,100 compounds, about 1,100 (52%) were called active. Another 29% or so got no clear call; they are omitted. The set was probably picked from earlier hits. Some of the results follow. A number with no mark means an inactive call. The call rests on the fitted dose curve; in most records, active means well fitted inhibition curve with a large enough effect; inconclusive means small, poorly fitted or top-dose-only effect; inactive means no such curve, though single readings can be large or run the other way.
On the % scale 0 is the no-effect control and ±100 the full control effect; potency means the concentration at half of the fitted maximal effect.

The target of this assay is DNA dC->dU-editing enzyme APOBEC-3F (Homo sapiens) (UniProt Q8IUX4). Nature of the assay: qHTS for inhibitors of Vif-A3F interactions: Cherry picks counterscreen. Further: nearly all actives have a fitted effect of over 65% in size. Conditions: HeLa A3F-eYFP/Vif cells, eYFP fluorescence, 24 h; series mostly up to 46.1 µM; activity, negative = inhibitor: at the top concentration. An excerpt: The recent discovery and characterization of host restriction factors, which provide a potent defense to invading retroviruses, has provided new targets for antiviral drug development. APOBEC3G (A3G) and APOBEC3F (A3F) are potent cytidine deaminases that block HIV-1 replication; HIV-1 expresses the Vif protein, which counteracts A3G and A3F by binding to them and inducing their proteasomal degradation. The Vif-A3G and Vif-A3F interactions provide two potential targets for development of small molecules which can interfere with the ability of Vif to degrade A3G or A3F. […] To identify inhibitors that can interfere with Vif mediated degradation of A3G and A3F, we have developed Hela cell lines that stably express A3G or A3F tagged with eYFP at the C-terminal end (A3G-eYFP or A3F-eYFP, respectively) and Vif. In the absence of an inhibitor, Vif induces degradation of A3G-eYFP and A3F-eYFP, and the cells are not fluorescent. In the presence of an inhibitor, it is expected that Vif will be unable to degrade A3G-eYFP and/or A3F-eYFP, resulting in an increase in yellow fluorescence. In this counterscreen assay, Vif A3F was screened against the cherry picks ordered from the MLSMR. NIH Chemical Genomics Center [NCGC] NIH Molecular Libraries Probe Centers Network [MLPCN] MLPCN Grant: MH093245 Assay Submitter (PI): Vinay Pathak, National Cancer Institute
DNA dC->dU-editing enzyme APOBEC-3F (Homo sapiens), sequence (Q8IUX4 whole entry, looked up): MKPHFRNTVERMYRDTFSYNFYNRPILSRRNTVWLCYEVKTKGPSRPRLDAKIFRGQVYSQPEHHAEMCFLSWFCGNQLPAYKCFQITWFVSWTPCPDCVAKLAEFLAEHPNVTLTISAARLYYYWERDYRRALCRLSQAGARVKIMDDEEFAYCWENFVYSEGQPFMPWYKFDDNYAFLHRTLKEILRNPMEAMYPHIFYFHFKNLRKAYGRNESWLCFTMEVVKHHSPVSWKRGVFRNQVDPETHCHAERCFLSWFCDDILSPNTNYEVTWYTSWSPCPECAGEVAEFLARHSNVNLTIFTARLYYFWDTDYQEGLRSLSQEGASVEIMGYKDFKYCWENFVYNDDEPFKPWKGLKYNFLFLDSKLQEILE
A3F-Vif cells were harvested from T225 flask and resuspended in phenol free OPTI-MEM medium with 5% FBS. Then 5 uL of 140,000 cells/mL resuspended cells was dispensed into each well of low base Aurora COC 1,536-well plates (black walled, clear bottom) using a Multidrop Combi dispenser. After overnight culture at 37 deg C with 5% CO2, a total of 23 nL of compounds at 5 selected concentrations from the NPC or positive control (2 mM stock of MG132) in DMSO was transferred to each well of the assay plate using a pintool (Kalypsys, San Diego, CA), and the plates were further incubated at 37 deg C with 5% CO2 for 24 hours. After that, the plates were measured on Acumen Explorer (TTP Lab Tech). The fluorescence was detected by 488 nm/Ex and […].
On the technique in general: In qHTS, concentration-response curves come from the screen itself.
Turning to `O=C(O)c1ccc(NS(=O)(=O)c2cccc(C(=O)Nc3ccccc3[N+](=O)[O-])c2)cc1`, the “activity, negative = inhibitor” value is -7.28% [at 36.9 µM].
In the case of `Cc1c(C(=O)C(=O)N2CCCc3ccccc32)c2ccccc2n1C`, the Potency is 8.86 µM (active).
Regarding `O=C(Cc1n[nH]c(=O)c2ccccc12)OCC(=O)c1ccc2c(c1)OCCO2`, the Potency is 2.8 µM (active).
Still for that read-out and setting: the same measure for `COc1cccc(-c2ccc3c(N)c(C(=O)c4ccc(Br)cc4)sc3n2)c1`: 23.1 µM (active).
Same read-out and setting: the same measure for `CN(C)c1ccc(/C=C/C(=O)c2ccc(O)cc2)cc1`: 4.61 µM (active).
`CCN(CC)C(=O)Cn1c(=O)n(-c2ccccc2)c(=O)c2c3c(sc21)CCC3`: the Potency is 23.1 µM (active).
Same read-out and setting: the same measure for `Cc1cc(C(=O)N/N=C/c2ccc(C)o2)c2ccccc2n1`: 2.23 µM (active).
`CCN1CCc2c(sc(NC(=O)c3ccc(S(=O)(=O)N(CC)c4ccccc4)cc3)c2C(N)=O)C1`: the Potency was 12.5 µM (active).
Still for that read-out and setting: the same measure for `CC(C)(C)OC(=O)NC(Cc1ccccc1)C(=O)N1CCC(C(=O)NCC(=O)Nc2ccc(F)cc2)CC1` (stereo unspecified): 23.1 µM (active); for `COc1ccc2oc(-c3ccccc3[N+](=O)[O-])cc(=O)c2c1`: 6.27 µM (active); for `C=C(C(=O)c1ccccc1)C(C(=C)C(=O)c1ccccc1)c1ccc(OC)cc1`: 3.96 µM (active).
Still for that read-out and setting: the same measure for `CCCCOc1ccc(-c2nnn(CC(=O)NCc3ccco3)n2)cc1`: 6.27 µM (active).
`N#Cc1ccc(-c2cccs2)nc1SCc1c(F)cccc1Cl`: the Potency is 3.66 µM (active).
For the compound `O=c1c(O)c(-c2cccs2)oc2ccccc12`, the Potency is 2.59 µM (active).
Take `O=[N+]([O-])c1ccc(C2=Nc3cc(Cl)ccc3OC2)cc1`: the “activity, negative = inhibitor” value is -10.5%.
Take `COc1cc(/C=N\Nc2ccc([N+](=O)[O-])cc2)ccc1OCC(=O)Nc1ccc(C)c(C)c1`: the Potency is 0.651 µM (active).
Consider `N#C/C(=C\c1ccc(-c2ccc(C(=O)O)cc2)o1)c1nc2ccccc2[nH]1`, for which the Potency is 2.59 µM (active).
The same measure, in the same setting: the same measure for `CCOc1ncccc1C(=O)NCc1ccc(OC)cc1`: 8.86 µM (active); for `O=C(Nc1ncc(Cc2ccc(SC(F)F)cc2)s1)c1ccccc1`: 2.23 µM (active); for `O=C(c1ccc(CS(=O)c2ccccc2Cl)o1)N1CCN(c2ccccc2F)CC1` (stereo unspecified): 1.84 µM (active).
Same read-out and setting: the same measure for `CN1/C(=C\C=C(/C#N)C(=O)Nc2ccccc2F)C(C)(C)c2ccccc21`: 16.4 µM (active); for `CC(=O)Nc1cccc(-c2ccnc3c2CC(C)(C(=O)NCc2ccccc2)O3)c1` (stereo unspecified): 2.8 µM (active).
In the case of `CCOc1ccccc1C1NC(=O)c2ccccc2N1` (stereo unspecified), the Potency is 3.53 µM (active).
On the same count and under the same terms, the same measure for `CCc1ccc(-c2cc(C(F)(F)F)n3nc(C(=O)Nc4cnn(Cc5ccc(C)cc5)c4)cc3n2)s1`: 16.4 µM (active).
In the case of `CC1=CC(C)(C)NC(=S)N1c1ccc2ccccc2c1`, the “activity, negative = inhibitor” value is 5.28% [at 36.9 µM].
With `CCOC(=O)CN1C(=O)S/C(=C/c2ccc(N3CCCCC3)o2)C1=O`, the Potency was 4.61 µM (active).
Same read-out and setting: the same measure for `CCOC(=O)c1sc2cc([N+](=O)[O-])cc(SCC(C)C)c2c1N`: 2.31 µM (active).
Take `CCCOc1ccc(N)cc1N`: the “activity, negative = inhibitor” value was -4.55%.
Turning to `CCSC1=N/C(=C\C=C2/Oc3ccccc3N2CC)C(=O)S1`, the Potency was 14.6 µM (active).
The same measure, in the same setting: the same measure for `Cn1nnc2c[n+](CC(=O)c3ccc(Cl)cc3)cc(Br)c21`: 17.7 µM (active).
Turning to `c1cncc(-c2nc(NCc3cccs3)c3ccccc3n2)c1`, the “activity, negative = inhibitor” value was -5.28%.
With `Cc1cccc(CSc2nc(-c3cccs3)ccc2C#N)c1`, the “activity, negative = inhibitor” value was -24.3%.
Still for that read-out and setting: the same measure for `CCOC(=O)c1c(CC(C)C)csc1/N=C/C1C(=O)CCCC1=O`: -3.7%.
`CCc1sc(-c2cc3ccc(O)cc3oc2=O)nc1-c1ccc(C)cc1`: the “activity, negative = inhibitor” value was 37.3%.
Still for that read-out and setting: the same measure for `O=C(O)c1ccccc1N/N=C/c1c(Sc2nnnn2-c2ccccc2)nc2ccccn2c1=O`: 31.2% [at 36.9 µM].
Still for that read-out and setting: the same measure for `C[n+]1ccc(/C=C/c2cc[n+](C)c3ccccc23)c2ccccc21`: 0.363%.
Regarding `Cn1c(=S)c2[nH]c(SCCN3CCCC3)nc2n(C)c1=O`, the “activity, negative = inhibitor” value was 5.61%.
With `N#Cc1c(-c2ccc(F)cc2)c(-c2ccc(F)cc2)nn(CCO)c1=O`, the Potency was 4.44 µM (active).
The same measure, in the same setting: the same measure for `CC(=O)c1cccc(NC(=O)/C=C/c2ccc([N+](=O)[O-])s2)c1`: 16.4 µM (active).
As to `C/C(=N\NC(=O)c1cc(C)nc2ccccc12)c1ccncc1`, the “activity, negative = inhibitor” value was -7.52% [at 36.9 µM].
As to `COc1cc2c(cc1OC)C(C)N(C(=O)c1cc(C)on1)CC2` (stereo unspecified), the Potency was 0.994 µM (active).
The same measure, in the same setting: the same measure for `c1ccc(N=Nc2ccc3cccccc2-3)cc1`: 15.8 µM (active).
Take `C=CCN1C(=O)c2ccc(C(=O)N(CC(C)C)c3c(N)n(CCCC)c(=O)[nH]c3=O)cc2C1=O`: the “activity, negative = inhibitor” value is -17.4% [at 36.9 µM].
With `O=C(NC(=S)N1CCc2ccccc21)c1ccco1`, the “activity, negative = inhibitor” value was -3.14%.
Still for that read-out and setting: the same measure for `CC(/C=C/c1ccc(N(C)C)cc1)=N\N=C(/N)SC1CC(=O)N(c2ccc(C(=O)O)cc2)C1=O` (stereo unspecified): -28.3%.
For the compound `Cc1ccc2c(/C=C/c3c[nH]c4ccccc34)ccnc2c1C`, the Potency is 8.2 µM (active).
